Compound activity: PubChem BioAssay, National Center for Advancing Translational Sciences (NCATS)
This is a sample that favours compounds with a hit; in the whole collection about 19% have one here.
TDP1 cell CPT – qHTS for Inhibitors of human tyrosyl-DNA phosphodiesterase 1 (TDP1): qHTS in cells in presence of CPT; chicken DT40 Tdp1-/-;hTDP1 cells + 20 nM CPT, ATP luminescence, 48 h; Potency, µM (highest dose often 46.2 µM), for inactives: top-dose activity change, negative = growth inhibition, most hits filed as inhibitors; 12% of 420,000 active; AID 686979, 2013; note: potency is the fitted concentration of half-maximal effect; nearly all actives have a fitted effect of over 55% in size
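Chicken DT40 Tdp1-/- cells stably complemented with human TDP1 were seeded at 400 cells/well in medium containing 20 nM camptothecin, exposed to pin-transferred compounds, and grown at 37 °C for at least 48 hr. Viability was read as ATP luminescence.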
TDP1 cell noCPT – qHTS for Inhibitors of human tyrosyl-DNA phosphodiesterase 1 (TDP1): qHTS in cells in absence of CPT; DT40 Tdp1-/- hTDP1 cells, no CPT, ATP luminescence, 48 h; Potency, µM (highest dose often 46.2 µM), without a hit: at the top dose activity change, negative = growth inhibition, most hits filed as inhibitors; 15% of 420,000 active; AID 686978, 2013; note: potency is the fitted concentration of half-maximal effect; nearly all actives have a fitted effect of over 55% in size
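Cells were dispensed at 400 per well, compounds added by pin tool, plates incubated ≥48 hr at 37 °C, then CellTiter-Glo added for 30 min at room temperature before luminescence reading. Line: DT40 Tdp1-/- complemented with hTDP1; camptothecin omitted.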
ELG1 DNA repair – qHTS screen for small molecules that inhibit ELG1-dependent DNA repair in human embryonic kidney (HEK293T) cells expressing luciferase-tagged ELG1 | HEK293T ELG1-luciferase reporter, luminescence, 16 h; DNA damage induced by 5-fluorouridine | Potency, µM (top dose mostly 46.1 µM), inactives show at the top dose activity change, negative = inhibition, actives largely listed as inhibitors | 2.3% of 330,000 active | AID 504467, 2011; note: potency is the fitted concentration of half-maximal effect; nearly all actives have a fitted effect of over 55% in size
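Cells (2,000 per well) received 5-fluorouridine plus test compound or DMSO and were incubated 16 hr at 37 °C, 5% CO2. Luciferase activity was read by luminescence 30 min after ONE-Glo addition; signal suppression marked inhibition of damage-induced ELG1 function.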
HT1080 IDH1KD tx – qHTS for induction of synthetic lethality in tumor cells producing 2HG: qHTS for the HT-1080-IDH1KD cell line; HT-1080 IDH1 knockdown viability, ATP luminescence, 48 h; Potency, µM (top dose mostly 46.1 µM), for inactives: at the highest dose activity, negative = toxicity, usual class: cytotoxic; 2% of 360,000 active; AID 686971, 2013;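 note: potency is the fitted concentration of half-maximal effect; 0% = DMSO wells and -100% = cell-free medium wells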
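CellTiter-Glo luminescence after 48 h compound exposure at 37 degrees C of IDH1-knockdown HT-1080 cells in 5% FBS RPMI. %Activity scaled between DMSO wells and cell-free media wells, with curves fitted and assigned curve classes.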
HT1080-NT tox – qHTS for induction of synthetic lethality in tumor cells producing 2HG: qHTS for the HT-1080-NT fibrosarcoma cell line; HT-1080-NT fibrosarcoma viability, CellTiter-Glo ATP luminescence, 48 h; Potency, µM (doses to about 46.1 µM), for inactives: at the top dose activity, negative = less viability, hits mostly cytotoxic; 1.6% of 360,000 active; AID 686970, 2013;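 note: NT is the 2HG producing partner of a matched IDH1 knockdown line; potency is the fitted concentration of half-maximal effect; 0% = DMSO-treated cells and -100% = media-only wells without cells; nearly all actives have a fitted effect of over 55% in size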
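Read-out is CellTiter-Glo luminescence after 10 minutes at room temperature, following 48 hours' compound treatment of HT-1080-NT cells (750 cells/well, RPMI, 5% FBS, 37 degrees C).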
IL-1B inflam inh – qHTS for Inhibitors of Inflammasome Signaling: IL-1-beta AlphaLISA Primary Screen. 4.7% of 360,000 active. activity change, % at 57.5 µM. THP-1 LPS/ATP IL-1B secretion, AlphaLISA, 16 h; stronger effect = lower value; in the data active = activity change below about -50%; inconclusive = mostly about -30% to -49%
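THP-1 cells pretreated 1 hr with compounds (up to 57.5 uM final), then stimulated with LPS (250 ng/mL final) plus ATP (1.25 mM final); secreted IL-1B measured by AlphaLISA after 16 hr, decreased signal indicating inhibition.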
An asterisk follows results filed as active; i = inactive; ? = inconclusive; . = no result given; [ ] = another dose, or the depositor's remark. Unless noted, calls come from the whole dose curve; as a rule, active = well fitted curve in the direction sought with a large enough effect; inconclusive = small, poorly fitted or top-dose-only effect, or another doubt; inactive = no such curve, though single readings can be large; an effect the other way counts as inactive or inconclusive. Unless noted, % is set by controls: 0 for no effect and ±100 for the full control effect.

SMILES | TDP1 cell CPT | TDP1 cell noCPT | ELG1 DNA repair | HT1080 IDH1KD tx | HT1080-NT tox | IL-1B inflam inh
Cc1ccc(S(=O)(=O)NC(CC(C)C)C(=O)NCC(c2ccco2)N2CCCCC2)cc1 (stereo unspecified) | 23µM* | ? | ? | ? | 2% | -13
COc1ccc(OC)c(C(c2nnnn2Cc2ccccc2)N2CCN(C3CCCCC3)CC2)c1 (stereo unspecified) | 18µM* | ? | -6% | -3% | -5% | -30
Cc1ccc(S(=O)(=O)CCNC(=O)Cc2ccccc2)cc1 | 21µM* | ? | 6% | -12% | -10% | 25
Cc1cc(=O)c(C(=O)NCCc2ccccn2)c2n1-c1ccccc1SC(c1cccs1)C2 (stereo unspecified) | -9%[9.04 µM] | -8% | . | . | . | .
Cc1ccc(S(=O)(=O)CCSc2nc(C)cc(C)c2C#N)cc1 | ? | ? | -27% | ? | ? | 0
Cc1nc(CN(C)C(=O)c2cc(COc3c(F)cccc3F)on2)cs1 | -20% | ? | 10% | 20% | 18% | -7
Cc1cc(C)n2nc(-c3sccc3-n3c(C)ccc3C)cc2n1 | 23µM* | 16µM* | ? | -12% | 5% | 0
Cc1ccc(-n2ncc3c(NCC4CCCO4)ncnc32)c(C)c1 (stereo unspecified) | ? | ? | -4% | 0% | 5% | -6
Cc1ccc(NC(=O)C2CCCN(c3nnc(C)c4c(C)n(-c5ccccc5)nc34)C2)c(Cl)c1 (stereo unspecified) | 4.1µM* | 3.3µM* | . | . | . | .
CC1(c2ccccc2)CC(C)(C)N2C(=O)Cc3cccc1c32 (stereo unspecified) | ? | ? | -19% | -19% | 0% | 48
CCCC[C@H](CN[C@@H](CNC)[C@H](C)CC)NCCC12CCC(CC1)C2 | 2.6µM* | 3.7µM* | -2% | ? | ? | -68*
COc1ccc2cc(S(=O)(=O)NCc3cccnc3)ccc2c1 | ? | 8.2µM* | -26% | ? | -28% | 14
COCC(=O)N1CCC(Oc2ccc(C(=O)N(C)CCCC3CCCC3)cc2)CC1 | 18µM* | 21µM* | -13% | -11% | 4% | 13
Cc1ccc(C)c(C(O)c2ncc(-c3ccc(F)cc3)[nH]2)c1 (stereo unspecified) | 16µM* | 15µM* | . | -3% | 2% | -19
CCN(CC)C(=O)c1ccc(Oc2ccc([N+](=O)[O-])cc2Cl)cc1 | ? | 16µM* | ? | -12% | -1% | -8
Cc1ccc2nc(-c3cccc(Br)c3)c(Cc3ccccc3C(F)(F)F)n2c1 | -29% | ? | . | 4% | 5% | 50
O=C(COC(=O)C1CCC(=O)N1)Nc1cccc([N+](=O)[O-])c1 (stereo unspecified) | -9% | -16% | ? | -3% | -2% | -16
CCc1cc(C(c2ccccn2)N2CCN(C)CC2)c(NC(=O)c2ccccc2)s1 (stereo unspecified) | ? | ? | -14% | -8% | -7% | -7
CC(=O)Nc1cccc(OCC(O)Cn2cnc3ccccc32)c1 (stereo unspecified) | -15% | -4% | 9% | -1% | 0% | 22
COc1ccc(NC(=O)C(=O)c2cc(C)n(-c3ccc(C)cc3)c2C)cc1Cl | ? | 8.2µM* | . | . | . | .
O=C(CN(C(=O)CCC(=O)Nc1nccs1)c1ccccc1F)NCc1ccccc1 | -10% | ? | -2% | 18% | 14% | -15
COc1ccc(-c2nn3c(-c4cc(-c5ccccc5)n[nH]4)nnc3s2)cc1 | 3.5µM* | 2.8µM* | . | . | . | .
O=C(CCc1ccccc1)N/N=C/c1cc(Br)ccc1O | 2.6µM* | 4.1µM* | 3% | ? | ? | 20
COc1cc(OC)c(NS(=O)(=O)c2c(C(=O)N3CCC(C)CC3)c(C)n(C)c2C)cc1Cl | -27% | -30% | . | . | . | .
Cn1c(=O)c2c(nc(NCCc3ccccc3)n2Cc2ccc(Cl)cc2)n(C)c1=O | 12µM* | 10µM* | . | . | . | .
SMILES | TDP1 cell CPT | TDP1 cell noCPT | ELG1 DNA repair | HT1080 IDH1KD tx | HT1080-NT tox | IL-1B inflam inh
Cc1ccccc1C(=O)NNS(=O)(=O)c1cccc([N+](=O)[O-])c1 | -19% | -2% | -7% | 30% | 14% | 29
Cc1cc(OCC(=O)N2CCN(c3ccccn3)CC2)cc(C)c1Br | ? | 16µM* | -11% | -21% | 0% | -9
COc1ccc(N2CCN(C(=O)c3cc(NC(C)=O)c4c(c3)ncn4CCc3ccccn3)CC2)cc1 | 4% | -19% | . | . | . | .
Cc1cc2oc(=O)cc(Cn3ccnc3)c2cc1C | 8% | -4% | 0% | -6% | 1% | 6
COc1cc2c(cc1OC)CN(C(=O)CCC(=O)c1ccc(F)cc1)CC2 | 18µM* | 12µM* | -11% | ? | ? | 46
COc1ccc(NC(=O)/C(C#N)=C/c2c(C)nn(-c3ccc(F)cc3)c2Cl)cc1Cl | ? | ? | 8% | 1% | -1% | -55*
CCNC(=S)N/N=C/c1ccccc1[N+](=O)[O-] | 23µM* | ? | 5% | 16% | 20% | 29
CN(C(=O)CCc1nc(-c2ccccc2F)no1)c1ccccc1 | -19% | -9% | ? | 7% | -2% | -2
COc1ccccc1NC(=O)COc1ccc(C(=O)NCc2ccccc2)cc1OC | ? | ? | 26µM* | -14% | -3% | ?
CCNc1ncc2nc(-c3cccc(C#N)c3)c(=O)n(Cc3cccc(OC)c3)c2n1 | 10% | 1% | . | . | . | .
CCCOc1ccc(/C=N/O)cc1 | -6% | -2% | ? | 9% | 8% | -20
Cc1ccccc1NC(=O)CSc1nc2nccnc2c(=O)n1CCc1c[nH]c2ccccc12 | 23µM* | 12µM* | . | . | . | .
Cn1c(CCCOc2ccc(Cl)cc2Cl)nnc1SCC(=O)Nc1nccs1 | 23µM* | ? | ? | 4% | -16% | 6
CCOC(=O)c1cnc2c(C)cccc2c1NCc1ccco1 | -25% | -19% | ? | -17% | -1% | -19
CCOc1ccc(OCCC(=O)Nc2ccc(N3CCOCC3)cc2N2CCOCC2)cc1 | -1% | -20% | . | 0% | -9% | -26
Cn1c(N)c(-c2ccccc2)c2ccc([N+](=O)[O-])cc2c1=O | ? | ? | -20% | ? | ? | -21
Cc1cccc(-c2oc3ccc(-c4ccc5c(c4)OCO5)cc3c2C(=O)OCc2ccc(O)cc2)c1 | 16µM* | ? | 7% | 1% | -3% | 14
O=C(Nc1ccc2oc(-c3ccncc3)nc2c1)c1c(F)c(F)c(F)c(F)c1F | 0.73µM* | 1.5µM* | 2% | -18% | -1% | ?
CC(C)c1nc(SCC(=O)N2CCc3ccccc32)n[nH]1 | -1% | 2% | ? | 6% | 14% | 0
COc1cc(OC)c(Nc2cc(C)nc3ncnn23)cc1Cl | -26% | ? | . | . | . | .
CN(C(=O)c1cccc(NC(=O)Cc2ccc(NC(=O)C3CCN(C(=O)CCc4ccccc4)CC3)cc2)c1)C1CC1 | 16µM* | 10µM* | . | 4% | 0% | 11
Cc1ccc(Cl)cc1NC(=O)Nc1c(C)n(C)n(-c2ccccc2)c1=O | 9% | -6% | 1% | -1% | -6% | i
